Source: PubChem BioAssay (Tox21)
Inconclusive results are not listed. A call without a number means that no potency is given here. The source made the active and inactive calls. Calls come from the whole dose curve; as a rule, active = well fitted activation curve with a large enough effect in the repeat runs; inconclusive = weak or mixed curves; inactive = flat fitted curve, though single readings scatter.

Experiment: A CellTox Green Cytotoxicity Assay to monitor cytotoxicity in HEK293 cells - 16 hour (AID 1224888); note: nearly all actives have a fitted effect of over 35% in size
Settings: CellTox Green fluorescence; series mostly up to 76.8 µM
Description: National Center for Advancing Translational Sciences [NCATS]
NIH Chemical Genomics Center [NCGC]
U.S. Environmental Protection Agency [EPA]
National Institutes of Environmental Health Sciences [NIEHS]
National Toxicology Program [NTP]
Cell-based models are critical for drug discovery. Determining the natural cytotoxic effects resulting from test compounds is an essential research activity. A CellTox Green Cytotoxicity Assay to monitor cytotoxicity in real time of continues cell culture during 40 hours of the compound treatment was used to screen Tox21 10K library compounds in Hek293 cells. CellTox Green Cytotoxicity Assay is a nonlytic, homogeneous, biofluorescent method to measure cytotoxicity in cell culture after experimental manipulation. The assay system uses a proprietary asymmetric cyanine dye that is excluded from viable cells but preferentially stains the dead cell's DNA. […] Viable cells produce no appreciable increases in fluorescence. Therefore, the fluorescence signal produced by the binding interaction with dead cell DNA is proportional to cytotoxicity.
The mixture of Hek293 cell suspension and reagents were dispensed at 600cells/6 ul/well in 1536-well tissue culture treated black solid bottom plates using a Multidrop dispenser. After the assay plates were incubated at a 37 C/5% CO2 incubator for 5 hours, 23 nL of compounds dissolved in DMSO, positive and negative controls was transferred to the assay plate by a pintool work station. The plates were incubated at 37 C for 40 hours. The fluorescence intensity were measured at 0h, 8h, 16h, 24h, 32h and 40h time points using ViewLux plate reader during compound treatment.
Potency is the fitted concentration of half-maximal effect.

SMILES | Potency | activity change
CC1C2CC(CC2C2CCCC(O)C2)C1(C)C (stereo not given) | 49 µM (active) | –
C=CC(C)(C)CC(=O)OC | inactive | –
CCC(C(=O)OCCN(CC)CC)c1ccccc1 (stereo not given) | inactive | –
Cc1ccc(Nc2nccc(N(C)c3ccc4c(C)n(C)nc4c3)n2)cc1S(N)(=O)=O | inactive | –
COc1ccc(C(=O)c2cccc(O)c2)c(OC)c1 | inactive | –
C=CC(C)=CCC=C(C)C | inactive | –
CC(N)CN (stereo not given) | inactive | –
O=C(C(=O)c1ccccc1)c1ccccc1 | inactive | –
CCCCC(CC)CNCC(CC)CCCC (stereo not given) | inactive | –
CC(=O)Oc1ccc(C(=C2CCCCC2)c2ccc(OC(C)=O)cc2)cc1 | inactive | –
CCCCN(CCCC)CCCOC(=O)c1ccc(N)cc1 | inactive | –
CCCCC(CC)COC(=O)COc1ccc(Cl)cc1C (stereo not given) | inactive | –
Cc1oncc1C(=O)Nc1ccc(C(F)(F)F)cc1 | inactive | –
CC1(C)O[C@@H]2C[C@H]3[C@@H]4CCC5=CC(=O)C=C[C@]5(C)[C@H]4[C@@H](O)C[C@]3(C)[C@]2(C(=O)CO)O1 | inactive | –
[O]=[Bi] | – | -2.4% [at 6.97 µM, hits give high values] (inactive)
CO[C@H]1C=CO[C@@]2(C)Oc3c(C)c(O)c4c(O)c(c5c(c4c3C2=O)=NC2(CCN(CC(C)C)CC2)N=5)NC(=O)/C(C)=C\C=C/[C@H](C)[C@H](O)[C@@H](C)[C@@H](O)[C@@H](C)[C@H](OC(C)=O)[C@@H]1C | inactive | –
Cc1cc(S(=O)(=O)O)ccc1N=Nc1c(O)ccc2ccccc12 | inactive | –
O=C(CS)OCCOC(=O)CS | inactive | –
Nc1nc(Cl)nc2c1ncn2[C@@H]1O[C@H](CO)[C@@H](O)[C@@H]1F | inactive | –
COC(=O)Nc1nc2ccc(C(=O)c3cccs3)cc2[nH]1 | inactive | –

SMILES | Potency | activity change
COCCOC(=O)C1=C(C)NC(C)=C(C(=O)OC/C=C/c2ccccc2)C1c1cccc([N+](=O)[O-])c1 (stereo not given) | inactive | –
CCC(C)(O)CCC=C(C)C (stereo not given) | inactive | –
C/C=C/C=C/CCCCCCCO | inactive | –
COc1cc2[nH]c(=O)[nH]c(=O)c2cc1OC | inactive | –
C=C(C)C(=O)OCCOC(=O)CC(C)=O | inactive | –
CC(C)OCC1CO1 (stereo not given) | inactive | –
CC(C)CCCC(=O)O | inactive | –
Cc1cc2nc3ccc(=[N+](C)C)cc-3sc2cc1N | inactive | –
C(=C\c1ccccc1)/CN1CCN(C(c2ccccc2)c2ccccc2)CC1 | inactive | –
c1ccc(COCc2ccccc2)cc1 | inactive | –
C=CCOC(=O)/C=C\C(=O)OCC=C | inactive | –
NC(=O)Cn1c(=O)cc(CCN2CCN(c3nccc4sccc34)CC2)c2ccc(F)cc21 | inactive | –
CC(C)(CCl)c1ccccc1 | inactive | –
CCN(Cc1cccc(S(=O)(=O)O)c1)c1ccc(C(=C2C=CC(=[N+](CC)Cc3cccc(S(=O)(=O)[O-])c3)C=C2)c2ccccc2)cc1 | inactive | –
CCCCC/C(=C\c1ccccc1)CO | 48.4 µM (active) | –
CCc1c2c(nc3ccc(OC(=O)N4CCC(N5CCCCC5)CC4)cc13)-c1cc3c(c(=O)n1C2)COC(=O)[C@]3(O)CC | inactive | –
CCCCCCCCCOC(C)=O | inactive | –
CNC(=O)N(c1ccccc1)c1ccccc1 | inactive | –
CCCCCCCCCCCCCCCCBr | – | 2.24% [at 15.8 µM, hits give high values] (inactive)
CCOC(=O)C(C)Oc1ccc(Oc2nc3ccc(Cl)cc3o2)cc1 (stereo not given) | inactive | –
